Source: ChEMBL document CHEMBL3988442, “University of Dundee, Small-Polar-MMV Screening Library” (2021)

Target: T1, Proteasome subunit beta (Trypanosoma cruzi) (UniProt O96673)
T1 sequence (whole entry): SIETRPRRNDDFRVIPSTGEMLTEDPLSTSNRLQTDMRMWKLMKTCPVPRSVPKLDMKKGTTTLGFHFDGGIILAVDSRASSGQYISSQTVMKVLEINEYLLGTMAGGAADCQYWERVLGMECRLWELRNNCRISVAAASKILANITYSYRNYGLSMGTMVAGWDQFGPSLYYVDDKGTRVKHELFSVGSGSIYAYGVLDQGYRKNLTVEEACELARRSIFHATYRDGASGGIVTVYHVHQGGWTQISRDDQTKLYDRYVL
Assay: Trypanosoma cruzi proteasome chymotrypsin-like activity (TcProtChymo) assay.
Format: functional
Parameters: scale not given: in the data most compounds retested in dose-response had high values
Settings: 9.37 µM

Row | SMILES | Percent Effect
1 | Cc1ncsc1C(=O)N(C)CCc1ccncc1 | -1.84%
2 | O=C(O)c1ccc(F)c(S(=O)(=O)Nc2c(F)cccc2-n2cccn2)c1 | 8.02%
3 | Cn1cnc2c1C(COCc1cccnc1)N(Cc1ccccn1)CC2 (stereo not given) | 5.47%
4 | Cc1cc(CN2CCCC(C)(CO)C2)ccc1F (stereo not given) | 0.0858%
5 | CCS(=O)(=O)CC(=O)NC(c1ccc(F)cc1)C1CCCC1 (stereo not given) | 17%
6 | O=C(Nc1cccc(CN2CCOC2=O)c1)N1CCOCC1 | 12.6%
7 | CC(C)c1cc(NC(=O)c2ccc(C(=O)NC(C)(C)C)cc2)[nH]n1 | 0.169%
8 | CN(C)C(=O)CN1CCCCC1c1nc(N)ncc1-c1cccc(F)c1 (stereo not given) | 17.9%
9 | CCN1CC(C(=O)NC(C)(C)CC(C)(C)C)CC1=O (stereo not given) | 5.06%
10 | CC(C)CS(=O)(=O)CC(=O)N(C)Cc1ccc(OC(F)F)cc1 | 15.2%
11 | Cc1ccc(C(=O)Nc2cn[nH]c2)cn1 | 8.69%
12 | CSc1nccn1-c1cccc(C(=O)NCc2nnc(C)n2C)c1 | 3.98%
13 | CN(Cc1cnn(C)c1)C(=O)Cn1c(CS(C)(=O)=O)nc2ccccc21 | 11.2%
14 | CC1CN(Cc2nccn2C)CCN1c1ccc2nncn2n1 (stereo not given) | 9.29%
15 | O=C(CCn1cccn1)N1CCN(CC(F)F)CC1 | 4.13%
16 | Cc1noc(C(C)C)c1C(=O)N1CCCN(Cc2cscn2)CC1 | 15.6%
17 | CS(=O)(=O)CCNC(=O)C1(c2cccc(Cl)c2)CCCCC1 | 6.14%
18 | CCc1n[nH]c(C2CN(C(=O)c3ccsc3)CCO2)n1 (stereo not given) | 6.39%
19 | CN(C)C(=O)N1C[C@@H]2CC[C@H](C1)N(C(=O)CCCn1cncn1)C2 | 19%
20 | CN1CCN(C2CCN(CC(=O)NCC(F)(F)F)CC2)C1=O | 5.32%
